Most compounds without a hit are left out; they make up all but 10% or so of the library.
FLuc inh: blocks purified firefly luciferase enzyme activity; P08659; purified P. pyralis luciferase, luminescence, biochemical; Potency, µM (top dose mostly 115 µM), usual class: inhibitors; hit rate 2.5% among 76,000; further: nearly all actives have a fitted effect of over 65% in size
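Purified 10nM P. pyralis luciferase with 10uM D-luciferin and 10uM ATP in 50mM Tris acetate pH 7.5, 10mM Mg acetate, 0.01% Tween-20, 0.05% BSA. qHTS titration; luminescence read by CCD imager.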
NPR1 antag: blocks ANP-stimulated signaling of human Npr1 receptor | P16066 | Potency, µM (doses to about 46.3 µM), inactives show top-dose activity change, negative = inhibition, most hits filed as inhibitors | hit rate 1.6% among 76,000 | AID 1347048 | HEK293 hNpr1 GloSensor cGMP, ANP-stimulated luminescence; calls by dose curve; further: nearly all actives have a fitted effect of over 60% in size
Target sequence (P16066 whole entry, looked up): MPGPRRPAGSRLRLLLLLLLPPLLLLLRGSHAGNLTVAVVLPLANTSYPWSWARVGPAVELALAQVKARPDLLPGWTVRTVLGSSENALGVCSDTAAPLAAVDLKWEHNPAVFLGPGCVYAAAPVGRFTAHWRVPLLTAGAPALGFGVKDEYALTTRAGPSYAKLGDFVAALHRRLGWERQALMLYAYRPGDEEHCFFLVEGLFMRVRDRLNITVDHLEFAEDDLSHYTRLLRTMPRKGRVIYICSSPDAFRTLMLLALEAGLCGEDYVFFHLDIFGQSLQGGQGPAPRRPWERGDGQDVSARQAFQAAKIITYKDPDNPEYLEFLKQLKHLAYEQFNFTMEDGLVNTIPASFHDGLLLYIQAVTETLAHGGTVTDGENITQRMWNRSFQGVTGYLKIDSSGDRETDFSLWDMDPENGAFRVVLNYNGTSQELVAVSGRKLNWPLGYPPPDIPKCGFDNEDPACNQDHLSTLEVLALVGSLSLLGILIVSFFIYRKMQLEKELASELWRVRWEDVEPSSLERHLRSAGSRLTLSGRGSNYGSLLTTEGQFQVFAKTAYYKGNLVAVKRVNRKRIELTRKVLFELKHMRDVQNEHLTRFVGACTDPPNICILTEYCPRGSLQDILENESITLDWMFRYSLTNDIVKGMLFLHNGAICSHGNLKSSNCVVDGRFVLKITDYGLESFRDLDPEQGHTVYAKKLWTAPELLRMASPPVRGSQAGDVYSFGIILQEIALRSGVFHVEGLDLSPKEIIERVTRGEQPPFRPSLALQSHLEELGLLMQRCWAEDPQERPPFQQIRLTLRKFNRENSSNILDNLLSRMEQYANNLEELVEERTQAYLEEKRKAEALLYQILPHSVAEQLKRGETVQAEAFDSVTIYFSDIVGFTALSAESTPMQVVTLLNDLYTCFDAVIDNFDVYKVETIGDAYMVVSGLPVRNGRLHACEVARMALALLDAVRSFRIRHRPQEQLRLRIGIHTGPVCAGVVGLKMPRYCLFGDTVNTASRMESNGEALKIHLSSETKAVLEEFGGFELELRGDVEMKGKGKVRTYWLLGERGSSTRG
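Compound pre-incubated 30 min at room temperature on GloSensor-loaded HEK293 cells stably carrying hNpr1 and the pGS-40F cGMP biosensor. Stimulation uses hNppA at 0.1 nM final; luminescence is taken at baseline and 20 min post-agonist.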
GPT2 inhibitor: GPT2 alanine aminotransferase inhibition; AID 1671188; Potency, µM (top dose mostly 57.7 µM), inactives show at the highest dose activity change, negative = inhibition, hits mostly inhibitors; hit rate 0.25% among 100,000; Recombinant GPT2, coupled pyruvate oxidase/HRP Amplex Red fluorescence; Q8TD30; further: nearly all actives have a fitted effect of over 60% in size
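Inhibition is scored from Amplex Red fluorescence generated when pyruvate oxidase and HRP act on pyruvate released by GPT2. Reactions contain 10ng/uL enzyme, 250uM a-KG and 2mM L-alanine and run 30 min at room temperature.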
HEK293 tox: cytotoxic compounds in HEK 293 cells. HEK 293 viability, ATP luminescence (CellTiter-Glo), 48-72 h. Potency, µM (doses to about 115 µM), for the others: top-dose activity change, negative = cytotoxicity, usual class: inhibitors. hit rate 6.6% among 94,000; further: nearly all actives have a fitted effect of over 60% in size
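Pintool-delivered compounds were incubated with HEK 293 cells (250 cells/well) at 37 degree Celsius for 48 or 72 hr. ATP-dependent luminescence (CellTiter-Glo) then reported remaining viable cells.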
NIH3T3 tox: NIH 3T3 cell cytotoxicity; NIH 3T3 viability, CellTiter-Glo ATP luminescence, 48-72 h; Potency, µM (series often up to 96.7 µM), for inactives: at the highest dose activity change, negative = cytotoxicity, actives largely listed as inhibitors; hit rate 4.3% among 94,000; further: nearly all actives have a fitted effect of over 55% in size
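Cells were seeded at 400 per well, treated with pin-transferred compound, and kept 48 or 72 hr at 37 °C before CellTiter-Glo addition and luminescence imaging of cellular ATP.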
* marks the source's active call; other numbers are inactive results; [ ] = another dose, or the depositor's remark. Unless noted, the call rests on the fitted dose curve; in most records, active means well fitted curve in the direction sought with a large enough effect; inconclusive means small, poorly fitted or top-dose-only effect, or another doubt; inactive means no such curve, though single readings can be large; an effect the other way counts as inactive or inconclusive. On the % scale 0 is the no-effect control and ±100 the full control effect; potency means the concentration at half of the fitted maximal effect.

For Cc1noc(C)c1[S+](=O)([O-])N1CCC(c2nn(-c3ccccn3)c(=O)[nH]2)CC1 the results were GPT2 inhibitor 0%, HEK293 tox -4% and NIH3T3 tox -11%.
Screening COc1ccc(-c2ccc(C(=O)N3CCN(C(=O)c4ccccc4F)CC3)cc2)nn1 returned HEK293 tox -20% and NIH3T3 tox inconclusive.
For O=C(NCCc1ccc(Cl)cc1)c1ccc2nnc(-c3cccc(C(F)(F)F)c3)n2c1 the results were GPT2 inhibitor inactive, HEK293 tox inconclusive and NIH3T3 tox 22µM*.
For C[S+](=O)([O-])N1CCN(c2nccc(Nc3ccccc3F)n2)CC1 the results were GPT2 inhibitor inactive, HEK293 tox -10% and NIH3T3 tox -27%.
Screening Cc1nc(CN2CCCC(CCc3ccccc3C(F)(F)F)C2)no1 (stereo not drawn) returned FLuc inh inactive, NPR1 antag 2%, GPT2 inhibitor -10%, HEK293 tox inconclusive and NIH3T3 tox inconclusive.
`COc1cccc(CN2Cc3nc(OCc4ccc(F)cc4)ccc3OCC2=O)c1` gave FLuc inh inactive, NPR1 antag inconclusive, GPT2 inhibitor inactive, HEK293 tox 100µM* and NIH3T3 tox inconclusive.
Screening O=C(c1cccc(Cl)c1)N1CC(CNc2cccnc2)C2(C1)CN(c1ccccc1)C2 (stereo not drawn) returned FLuc inh inactive, NPR1 antag -3%[70.6 µM], GPT2 inhibitor -9%[88.5 µM], HEK293 tox inconclusive and NIH3T3 tox inconclusive.
For CNc1nccc(N2CCC(CC(=O)NC3CCN(Cc4ccccc4)CC3)CC2)n1 the results were FLuc inh inactive, NPR1 antag -13%, GPT2 inhibitor inactive, HEK293 tox inconclusive and NIH3T3 tox 35µM*.
For C#CCNC(=O)c1ccc2nnc(-c3ccc(C(F)(F)F)cc3)n2c1 the results were GPT2 inhibitor -3%, HEK293 tox -3% and NIH3T3 tox -24%.
`CC(C)CN1CCN(C2CCOC3(CCN(C(=O)Cc4cccc(F)c4)CC3)C2)CC1` (stereo not drawn) gave GPT2 inhibitor -6%, HEK293 tox inconclusive and NIH3T3 tox inconclusive.
`COc1ccc(-c2ccnc(-c3nnc(C)n3CCN(C)C)c2)cc1OC` gave FLuc inh inactive, NPR1 antag 6%[70.6 µM], GPT2 inhibitor -6%[88.5 µM], HEK293 tox -17%[172 µM] and NIH3T3 tox 25µM*.
For O=c1n(-c2ccncc2)nc2n1CCN(Cc1cccc3ccccc13)C2 the results were FLuc inh inactive, NPR1 antag inconclusive, GPT2 inhibitor inconclusive, HEK293 tox 45µM* and NIH3T3 tox inconclusive.
CC(=O)N1CC(C(=O)NC(C)c2ccccc2)CC(c2cccc(C)c2)C1 (stereo not drawn) was read as FLuc inh inactive, NPR1 antag -1%, GPT2 inhibitor inactive, HEK293 tox -18% and NIH3T3 tox -17%.
O=C(c1ccccc1F)N1CCCC(c2noc(COc3ccccc3F)n2)C1 (stereo not drawn) was read as FLuc inh inactive, NPR1 antag -17%, GPT2 inhibitor inactive, HEK293 tox inconclusive and NIH3T3 tox inconclusive.
For CC1CCC2(CC1)NC(=O)N(CC(=O)Nc1ccc(Cl)cc1)C2=O (stereo not drawn) the results were FLuc inh inactive, NPR1 antag 1%, GPT2 inhibitor inactive, HEK293 tox inconclusive and NIH3T3 tox 11µM*.
CNC(=O)c1cc(C2CC2)nc2onc(C3CCCN3C(=O)c3ccc(C)cc3)c12 (stereo not drawn) was read as HEK293 tox inactive and NIH3T3 tox -10%.
Screening Cc1ccc(C2Cn3nnc(C(=O)N4CCC(C(=O)NC5CCCCC5)CC4)c3CO2)cc1 (stereo not drawn) returned FLuc inh inconclusive, NPR1 antag 0%, GPT2 inhibitor 1%, HEK293 tox 8% and NIH3T3 tox inactive.
Screening Cc1cccc(-c2noc([C@@H]3Cc4nc[nH]c4CN3)n2)c1 returned FLuc inh 50µM*, NPR1 antag -2%[70.6 µM], GPT2 inhibitor inactive, HEK293 tox -4%[230 µM] and NIH3T3 tox -27%[230 µM].
Screening COCC(=O)Nc1ccc(-c2noc([C@@H]3CCCN3CC(C)(C)C)n2)cn1 returned FLuc inh inactive, NPR1 antag -21%[70.6 µM], GPT2 inhibitor -9%[88.5 µM], HEK293 tox 100µM* and NIH3T3 tox inconclusive.
Screening CCNc1nccc(N2CCC(CC(=O)N3CCN(c4ccccc4F)CC3)CC2)n1 returned FLuc inh inactive, NPR1 antag -30%, GPT2 inhibitor inactive, HEK293 tox inconclusive and NIH3T3 tox 18µM*.
For O=C([C@H]1C[C@H](Oc2ccccc2)CN1C(=O)c1ccc(F)cc1)N1CCOCC1 the results were FLuc inh inactive, NPR1 antag -12%, GPT2 inhibitor inactive, HEK293 tox -22% and NIH3T3 tox -10%.
COc1cccc(-c2cc3c(=O)n(CCNC(=O)COc4cccc(C)c4)ccn3n2)c1 was read as FLuc inh 22µM*, NPR1 antag inconclusive, GPT2 inhibitor -19%, HEK293 tox inconclusive and NIH3T3 tox inconclusive.
Cc1ccc(-c2nnc3ccc(NCCc4ccccc4)nn23)nc1 was read as FLuc inh inactive, NPR1 antag -7%[70.6 µM], GPT2 inhibitor -12%[88.5 µM], HEK293 tox 56µM* and NIH3T3 tox 45µM*.
Screening CCCc1ccc(S(=O)(=O)N2CCC(c3c[nH]c4c(C)cccc34)CC2)cc1 returned FLuc inh inactive, NPR1 antag -2%, GPT2 inhibitor -2%, HEK293 tox 50µM* and NIH3T3 tox inconclusive.
`CCn1ccnc1CN(C)Cc1cn(Cc2ccccc2)nc1-c1cc2ccccc2o1` gave FLuc inh inactive, NPR1 antag -21%, GPT2 inhibitor inactive, HEK293 tox 45µM* and NIH3T3 tox 40µM*.
Screening O=C(NCCc1ccc(F)cc1)C1CN(C2CCCCC2)C(=O)N1 (stereo not drawn) returned GPT2 inhibitor -1%[88.5 µM], HEK293 tox -29%[172 µM] and NIH3T3 tox -17%[138 µM].
c1ccc(-c2nnc3n2CCN(CC2CCCCC2)C3)cc1 was read as FLuc inh inactive, NPR1 antag -1%[70.6 µM], GPT2 inhibitor 1%[88.5 µM], HEK293 tox inconclusive and NIH3T3 tox -25%[138 µM].
`CN1CCN(c2cc(=O)c3ccnc(-c4cccc(F)c4)c3o2)CC1` gave FLuc inh inactive, NPR1 antag -1%[70.6 µM], GPT2 inhibitor 2%[88.5 µM], HEK293 tox -14%[172 µM] and NIH3T3 tox 35µM*.
Screening O=C1CC2(CCN(C(=O)C3CCCN(C(=O)Cc4cccc(Cl)c4)C3)CC2)Oc2ccccc2N1 (stereo not drawn) returned GPT2 inhibitor inactive, HEK293 tox inconclusive and NIH3T3 tox inconclusive.
Cc1cccc(-c2cccc(CN3CCC(NC(=O)c4ccccc4Cl)CC3)c2)c1 was read as GPT2 inhibitor inactive, HEK293 tox inconclusive and NIH3T3 tox inconclusive.
CCCN(C)CC1(O)CCC2(CCN(C(=O)C3CCCC3)CC2)CC1 was read as GPT2 inhibitor 3%, HEK293 tox inconclusive and NIH3T3 tox inconclusive.
